Assay outcomes: PubChem, Broad Institute
Keap1 Nrf2 FP: Keap1-Nrf2 protein-protein interaction inhibitors, primary screen, biochemical, fluorescence polarization, single point. Keap1 Kelch-Nrf2 peptide fluorescence polarization, 1536-well. inhibition, % at 9.4 µM. 0.15% of 340,000 active; in the data active means inhibition above about 12%;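 further: human Keap1 Kelch domain with fluorescein labeled Nrf2 9mer peptide probe; higher means more block of Keap1 binding to Nrf2 peptide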
NSD2 HMT inh: NSD2 histone methyltransferase inhibitors, primary screen, biochemical, AlphaScreen, single concentration, set 2 | Histone-lysine N-methyltransferase NSD2 (Homo sapiens), O96028 | NSD2 peptide methylation, 120 min | inhibition, % at 12.5 µM | 0.54% of 310,000 active; in the data active means inhibition above about 50%
Target sequence (O96028 whole entry, looked up): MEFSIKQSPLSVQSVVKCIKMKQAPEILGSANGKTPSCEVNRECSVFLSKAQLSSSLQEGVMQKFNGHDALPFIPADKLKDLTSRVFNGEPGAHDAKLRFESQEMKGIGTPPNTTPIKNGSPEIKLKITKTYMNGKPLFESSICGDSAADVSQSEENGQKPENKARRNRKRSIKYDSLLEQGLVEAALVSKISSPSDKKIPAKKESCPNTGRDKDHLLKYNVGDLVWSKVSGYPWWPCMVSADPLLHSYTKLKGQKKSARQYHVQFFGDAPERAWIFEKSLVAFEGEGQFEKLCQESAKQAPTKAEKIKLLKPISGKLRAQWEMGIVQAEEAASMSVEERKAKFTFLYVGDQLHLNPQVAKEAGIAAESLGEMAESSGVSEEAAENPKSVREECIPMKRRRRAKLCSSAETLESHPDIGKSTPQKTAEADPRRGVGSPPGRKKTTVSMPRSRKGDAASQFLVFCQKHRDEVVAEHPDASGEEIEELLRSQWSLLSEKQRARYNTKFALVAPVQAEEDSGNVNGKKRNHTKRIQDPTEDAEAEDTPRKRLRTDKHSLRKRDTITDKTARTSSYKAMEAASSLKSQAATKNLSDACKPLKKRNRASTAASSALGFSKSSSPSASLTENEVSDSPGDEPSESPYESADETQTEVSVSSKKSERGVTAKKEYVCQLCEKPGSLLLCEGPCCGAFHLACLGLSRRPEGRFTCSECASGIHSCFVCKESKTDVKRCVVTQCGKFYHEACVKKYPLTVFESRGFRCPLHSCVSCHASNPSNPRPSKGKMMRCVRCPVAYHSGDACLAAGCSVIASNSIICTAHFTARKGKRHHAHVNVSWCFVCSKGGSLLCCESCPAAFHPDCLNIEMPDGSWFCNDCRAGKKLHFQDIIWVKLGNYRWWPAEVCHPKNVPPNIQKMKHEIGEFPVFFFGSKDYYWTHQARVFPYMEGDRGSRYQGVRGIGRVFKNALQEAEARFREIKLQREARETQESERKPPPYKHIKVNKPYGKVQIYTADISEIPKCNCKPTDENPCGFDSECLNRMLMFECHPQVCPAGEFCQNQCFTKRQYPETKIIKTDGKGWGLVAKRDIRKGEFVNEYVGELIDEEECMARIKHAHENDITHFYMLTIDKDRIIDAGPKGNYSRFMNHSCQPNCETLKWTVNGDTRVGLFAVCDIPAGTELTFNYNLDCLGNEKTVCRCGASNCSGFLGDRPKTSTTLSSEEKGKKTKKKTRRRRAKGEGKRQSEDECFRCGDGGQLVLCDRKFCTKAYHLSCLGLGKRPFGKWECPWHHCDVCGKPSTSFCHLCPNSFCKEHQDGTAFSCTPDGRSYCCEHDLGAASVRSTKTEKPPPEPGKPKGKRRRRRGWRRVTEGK
HDAC3 inh: HDAC3 deacetylase inhibitors, primary screen, biochemical, fluorescence, cell-free homogeneous | AID 2718, 2010 | 0.15% of 320,000 active | recombinant HDAC3, fluorogenic peptide/trypsin coupled | inhibition, % at 8.3 µM; in the data active means inhibition above about 26%, passing the limit was not always enough
N-glyco inh: increase of ERlucT glycosylation luciferase signal, primary screen, N-linked glycosylation inhibitor project, D54 ERlucT cells, luminescence, set 2. D54 ERlucT glycosylation luciferase reporter, 24 h; percent of 100 nM tunicamycin response. reporter increase, % at 12.5 µM. 0.23% of 360,000 active;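 active means mean luciferase reporter signal, scaled so untreated is 0 and the glycosylation-blocking control 100, at or above a set limit in every replicate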;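 further: luciferase carries N-glycosylation sites so blocking glycosylation raises the light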
C-LANA FP: inhibitors of KSHV C-LANA binding to DNA, primary screen, biochemical, fluorescence polarization, FAM-LBS DNA, MBP-C-LANA, single point; 0.078% of 340,000 active; Kaposi's sarcoma herpesvirus LANA C-terminal domain (residues 932-1162) DNA binding; inhibition, % at 9 µM;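 active means highest replicate inhibition at or above 60% at 9 µM, even if other replicates fall short; inactive means all replicates below 60% inhibition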
Casp6 inh: human caspase-6 inhibitors, primary screen, biochemical, VEID-R110 fluorescence, single point, set 2; P55212; purified caspase-6, Z-VEID-R110 cleavage fluorescence; inhibition, % at 12.5 µM; 0.53% of 350,000 active; AID 686996, 2013;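 active means mean inhibition across replicates at least about 35%, with every replicate also reaching that limit, limit read from the data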
Alpha artifact: AlphaScreen signal interference with preloaded methylated product, dose response, artefact control for NSD2 inhibitor project, biochemical, cherry-picked samples | shares compounds with NSD2 HMT inh | AlphaScreen artifact counterscreen, preloaded methylated H4 peptide | AC35, µM (top dose mostly 10 µM) | 9.4% of 1,500 active; call rule not given here
Each line names hits and unclear results; the compound was inactive in the other large screens (follow-up assays come after a bar, where shown). Shown are actives, neighbours in structure and some others; about 1.1% of the full set was active somewhere.

COC(=O)c1sc(S(=O)(=O)Nc2ccc(C)c(C)c2)c(C(=O)OC)c1C	NSD2 HMT inh 50 | Alpha artifact inactive
Cc1cc(C)c(NC(=O)C2CC(=O)N(c3ccc4c(c3)OCCO4)C2)c(C)c1 (stereo unspecified)	NSD2 HMT inh 106 (no result: Casp6 inh) | Alpha artifact inactive
C=CCOc1ccc(/C=C2\SC(=S)N(NS(=O)(=O)c3ccc(C)cc3)C2=O)cc1	NSD2 HMT inh 55 (no result: Casp6 inh) | Alpha artifact inactive
COC(=O)C1CCN(C2=C(NS(=O)(=O)c3ccc(Cl)cc3)C(=O)c3ccccc3C2=O)CC1	NSD2 HMT inh 62 | Alpha artifact 7.8µM
CCN(C(=O)COC(=O)c1ccc([N+](=O)[O-])o1)C1CCCCC1	NSD2 HMT inh 69 | Alpha artifact inactive
CNC[C@@H]1Oc2ccc(NC(=O)Nc3ccc(OC)cc3)cc2C(=O)N([C@@H](C)CO)C[C@@H]1C	none (no result: Keap1 Nrf2 FP, NSD2 HMT inh, HDAC3 inh, N-glyco inh, C-LANA FP)
Nc1ncnc(NCc2ccccc2)c1[N+](=O)[O-]	NSD2 HMT inh 53 | Alpha artifact inactive
CC(=O)Nc1ccc(S(=O)(=O)NCCSCc2c(Cl)cccc2Cl)cc1	NSD2 HMT inh 123 (no result: Casp6 inh) | Alpha artifact inactive
C[C@H]1CN([C@@H](C)CO)C(=O)c2cc(C#CC3CCCCC3)cnc2O[C@@H]1CN(C)S(=O)(=O)c1ccccc1	none (no result: Keap1 Nrf2 FP, NSD2 HMT inh, HDAC3 inh, N-glyco inh, C-LANA FP)
C/C=C/c1ccccc1[C@H]1[C@@H](CO)N(C(=O)Nc2ccccc2)[C@H]1C#N	none (no result: Keap1 Nrf2 FP, NSD2 HMT inh, HDAC3 inh, N-glyco inh, C-LANA FP)
CC(=O)C1=C(O)C(=O)N(Cc2cccnc2)C1c1ccc(O)cc1 (stereo unspecified)	none
Cc1[nH][nH]c(=O)c1C(c1ccc(-c2ccccc2C(=O)O)o1)c1c(C)[nH][nH]c1=O	NSD2 HMT inh 78 (no result: Casp6 inh) | Alpha artifact inactive
O=C1CCCC(O)=C1N=Nc1cccc(C(=O)O)c1	NSD2 HMT inh 69, Casp6 inh 37 | Alpha artifact inactive
COC1=C(c2ccccc2)C(=O)c2ccccc2C1=O	NSD2 HMT inh 81 (no result: Casp6 inh) | Alpha artifact inactive
COc1ccccc1C(=O)NC1CC2CCC(C1)N2Cc1ccccc1 (stereo unspecified)	none
CC(C)Cn1c(N)c(C(=O)COC(=O)c2ccc([N+](=O)[O-])o2)c(=O)n(C)c1=O	NSD2 HMT inh 99 | Alpha artifact inactive
O=C(C[C@H]1C[C@@H]2c3cc(NC(=O)Nc4ccc(C(F)(F)F)cc4)ccc3O[C@@H]2[C@@H](CO)O1)NC1CCCCC1	none (no result: Keap1 Nrf2 FP, NSD2 HMT inh, HDAC3 inh, N-glyco inh, C-LANA FP)
CCOc1ccc2nc(SCC(=O)NCc3ccco3)sc2c1	NSD2 HMT inh 129 (no result: Casp6 inh) | Alpha artifact inactive
CO[C@H]1CN(C)C(=O)c2ccc(NC(=O)Nc3c(C)noc3C)cc2OC[C@H](C)N(CC2CC2)C[C@@H]1C	none (no result: Keap1 Nrf2 FP, NSD2 HMT inh, HDAC3 inh, N-glyco inh, C-LANA FP)
NCC[C@@H]1CC[C@@H](NC(=O)C2CC2)[C@@H](CO)O1	none (no result: Keap1 Nrf2 FP, NSD2 HMT inh, HDAC3 inh, N-glyco inh, C-LANA FP)
CCOc1ccc(N)cc1OC	NSD2 HMT inh 56 | Alpha artifact inactive
c1coc(-c2nnc(-c3ccco3)nn2)c1	NSD2 HMT inh 140, Casp6 inh 89 | Alpha artifact inactive
CC(NC(=O)COC(=O)c1ccc([N+](=O)[O-])s1)c1ccccc1 (stereo unspecified)	NSD2 HMT inh 66 (no result: Casp6 inh) | Alpha artifact inactive
Cc1ccc(S(=O)(=O)NC2=C(N3CCN(c4ccccc4F)CC3)C(=O)c3ccccc3C2=O)cc1	none
CN(CC(=O)Nc1ccccc1C(F)(F)F)C(=O)COc1ncnc2sccc12	none
C[C@@H]1CN([C@H](C)CO)C(=O)CCCn2nncc2CO[C@@H]1CN(C)C(=O)Nc1ccccc1F	none (no result: Keap1 Nrf2 FP, NSD2 HMT inh, HDAC3 inh, N-glyco inh, C-LANA FP)
CC(=O)C1=C(O)C(=O)N(Cc2cccnc2)C1c1ccccc1 (stereo unspecified)	NSD2 HMT inh 131 (no result: Casp6 inh) | Alpha artifact inactive
CCN(CC)S(=O)(=O)c1cccc(N=NC2=C(O)CCCC2=O)c1	none (no result: Casp6 inh)
COc1cc(C(=O)Oc2cccc(/C=N/NC(=O)c3cccnc3)c2)cc(OC)c1OC	NSD2 HMT inh 98 | Alpha artifact inactive
CC(=O)N(/N=C1\Sc2ccccc2C1=O)c1ccccc1C	NSD2 HMT inh 56 (no result: Casp6 inh) | Alpha artifact inactive
C/C=C/c1ccc(C2[C@H]3CNC[C@@H]2N3C(=O)NC(C)C)cc1 (stereo partly specified)	none (no result: Keap1 Nrf2 FP, NSD2 HMT inh, HDAC3 inh, N-glyco inh, C-LANA FP)
Cc1oc(-c2ccc(F)cc2)cc1-c1nn2c(-c3ccoc3C)nnc2s1	none (no result: NSD2 HMT inh, Casp6 inh)
Cc1[nH][nH]c(=O)c1C(c1ccc(-c2cccc(C(=O)O)c2)o1)c1c(C)[nH][nH]c1=O	NSD2 HMT inh active, Casp6 inh 42 | Alpha artifact inactive
CN1CCC(=NNC(=O)c2cn(-c3ccccc3)nc2-c2ccccc2)CC1	NSD2 HMT inh 53 | Alpha artifact inactive
O=C(CSc1ccc(-c2cccnc2)nn1)N1CCCC1	NSD2 HMT inh 52 | Alpha artifact inactive
CO[C@H]1CN(C)C(=O)c2cc(NS(=O)(=O)c3ccc(F)cc3)ccc2OC[C@@H](C)NC[C@H]1C	none (no result: Keap1 Nrf2 FP, NSD2 HMT inh, HDAC3 inh, N-glyco inh, C-LANA FP)
COc1cc(CC(=O)NCC2COc3ccccc3O2)cc(OC)c1OC (stereo unspecified)	NSD2 HMT inh 54 | Alpha artifact inactive
CCCN(CCC)CCCNC(=O)c1cn(CC)c2ccc(S(=O)(=O)N3CCc4ccccc4C3)cc2c1=O	NSD2 HMT inh 50 | Alpha artifact inactive
Cc1cc(C(=O)COC(=O)c2ccc([N+](=O)[O-])o2)c(C)n1CC1CCCO1 (stereo unspecified)	NSD2 HMT inh 54 | Alpha artifact inactive
CCc1cccc(CC)c1NC(=O)C1CC(=O)N(c2ccc3c(c2)OCCO3)C1 (stereo unspecified)	none (no result: Casp6 inh)
CCOc1cc(C(=O)NCC(=O)N2CCC3(CC2)NCCc2[nH]cnc23)cc(OCC)c1OCC	NSD2 HMT inh 56 | Alpha artifact inactive
CO[C@@H]1CN(C)C(=O)c2cc(NC(=O)NC(C)C)ccc2OC[C@@H](C)N(Cc2ccccc2)C[C@@H]1C	none (no result: Keap1 Nrf2 FP, NSD2 HMT inh, HDAC3 inh, N-glyco inh, C-LANA FP)
Cc1noc(C)c1S(=O)(=O)N1CCN(S(=O)(=O)c2ccccc2C#N)CC1	NSD2 HMT inh 107 | Alpha artifact inactive
O=C(COC(=O)c1ccc([N+](=O)[O-])o1)Nc1cccc2ccccc12	none
O=C(NCc1ccc2c(c1)OCO2)c1ccc2c(c1)C(=O)N(Cc1cccnc1)C2=O	none (no result: Casp6 inh)
CC(=O)Nc1ccc(S(=O)(=O)NCCSCc2cccc(Cl)c2)cc1	none
Cc1ccc(NC2=CC(=O)C(=O)c3ccccc32)cc1	NSD2 HMT inh 65 (no result: Casp6 inh) | Alpha artifact inactive
